# About 6,800 (1.8%) of roughly 370,000 compounds were called active. Shown is part of a subset that was picked to be rich in actives. Unmarked numbers belong to inactive results.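 Rule for the calls: active = activation above a cutoff set at the mean of all screened compounds plus 3 SD (cut at about 10% in these data); inactive = the rest.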
# Test system: Nuclear hormone receptor DAF-12 (Heterodera glycines), GAL4 fusion
# Test: H. glycines DAF-12 receptor agonists, primary screen, cell-based, luminescence, HEK293, GAL4 fusion, UAS-luciferase (AID 687014);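 note: 0% = DMSO wells and 100% = sodium butyrate wells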
# Conditions: HEK293 GAL4-hgDAF12 UAS-luciferase reporter, agonist luminescence; at 6.8 µM; stronger effect = higher value; normalized to butyrate control
row,Structure (SMILES),activation
1,COC(=O)[C@H](CC(C)C)NS(=O)(=O)c1c(F)cccc1F,-0.44%
2,Cn1cc([N+](=O)[O-])c(C(=O)Nc2ccc3c(c2)OCCO3)n1,5.47%
3,O=C(Nc1ccc2c(c1)OCO2)c1sc2cc(Cl)ccc2c1Cl,-1.79%
4,Cc1ccc(C(=O)Nc2ccc3c(c2)OCCO3)cc1S(=O)(=O)N1CCOCC1,11% (active)
5,Cc1ccc(S(=O)(=O)N2C[C@@H](C)[C@]3(C2)[C@H](O)[C@H](OC(=O)NCc2ccccc2)C[C@H]2C(=O)N(c4ccccc4)C(=O)[C@H]23)cc1,-0.54%
6,O=C(c1ccccc1)C(O)(CN1CCCCC1)c1ccccc1 (configuration not stated),-0.03%
7,Cn1c(CC2Sc3ccccc3NC2=O)nnc1SCC(=O)c1ccc(Cl)cc1 (configuration not stated),2.7%
8,CC(=O)Oc1ccc2c(=O)oc(-c3ccc([N+](=O)[O-])cc3)nc2c1,0.03%
9,CCc1ccccc1OCC(=O)Nc1nnc(C2CC2)s1,-2.07%
10,CCOC(=O)N1CCN(C(=O)C[C@H]2C[C@@]3(C(=O)OC)C(=C[C@H](C4CCCC4)O[C@@H]3C)N(Cc3ccccc3)C2=O)CC1,-1.3%
11,CCCCOCCCNC(=O)C[C@H]1C[C@@]2(C(=O)OC)C(=C[C@H](C(C)(C)C)O[C@@H]2C)N(CCc2ccc(OC)c(OC)c2)C1=O,-0.02%
12,O=C(OCc1nnc(-c2ccccc2)o1)c1ccc2c(c1)C(=O)N(CCc1ccccc1)C2=O,-0.76%
13,COc1ccc(S[C@]2(C(=O)N(C)C)CC(=O)N(c3ccc(OC)cc3)[C@@H]2c2ccc(OC)cc2)cc1,-1%
14,CC(c1ccc(N)cc1)c1cn(C)c2ccccc12 (configuration not stated),-1.36%
15,O=C(c1cc(C2CCCCN2S(=O)(=O)c2ccccc2)on1)N1CCOCC1 (configuration not stated),1.09%
16,CC1CCN(c2ccc(C(=O)O)cc2NS(=O)(=O)c2ccc(Br)s2)CC1,-3.43%
17,COc1ccc(-c2cc3n(n2)CCc2nc4ccccc4n2-3)cc1,1.57%
18,O=c1cc(-c2ccccc2)[nH]c2cc(F)ccc12,-0.32%
19,Cc1cc(NC(=O)CSCC(=O)NC(C)c2ccccc2)no1 (configuration not stated),2.82%

row,Structure (SMILES),activation
1,COCc1cc(C)nc(SCC(=O)Nc2cccc(C)c2)c1C#N,0.86%
2,O=C1CSc2ccc(C(=O)NCc3ccccn3)cc2N1,3.35%
3,COc1cccc(-c2cc(CNC(=O)[C@@H](Cc3ccccc3)NC(=O)[C@H]3O[C@@H](n4cnc(C(N)=O)n4)[C@H](O)[C@@H]3O)no2)c1,3.48%
4,Fc1ccc2nc(COCc3nc4ccc(F)cc4[nH]3)[nH]c2c1,0.86%
5,CC(=O)Nc1ccc(N2C(=O)C3C4CC(=O)C(c5ccccc54)C3C2=O)cc1 (configuration not stated),-0.45%
6,C[C@H]1[C@H](c2ccccc2)Oc2cc(Br)ccc2S(=O)(=O)N1Cc1cccc(F)c1,-2.03%
7,N#Cc1c(NC(=O)C2CCCO2)sc2c1CCCCC2 (configuration not stated),15.3% (active)
8,Cc1ccc(C(=O)NNc2ncnc3ccccc23)cc1,16% (active)
9,Cn1c(SCC(=O)c2cccs2)nnc1-c1ccco1,1.52%
10,Cc1cc(-c2ccccc2)n2nc(C)c(-c3ccccc3)c2n1,0.2%
11,CN1OC[C@@H]2CN(C(=O)c3ccc(-c4ccccc4)cc3)[C@H](c3ccc(-c4cccc(F)c4)cc3)C[C@@H]21,2.92%
12,O=C(NCCS(=O)(=O)N1CCN(c2ccccc2F)CC1)c1ccc(Br)o1,0.09%
13,O=C(CSc1nnc(-c2ccco2)o1)NCC(=O)c1ccccc1,-1.52%
14,COC(=O)Cc1nnn2c1[C@H](C)[C@H](c1ccccc1[N+](=O)[O-])OCC2,-0.34%
15,COc1cccc(CNC(=O)[C@H]2CCCN2C(=O)[C@H]2CCCN2C(=O)c2ccc(F)cc2)c1,-0.01%
16,N#Cc1cccc(C(=O)NCC2CCN(C(=O)C(=O)c3cc4ccccc4o3)CC2)c1,-0.57%
17,CCCCOc1ccc(-c2nnc(-c3ccco3)o2)cc1,11.3% (active)
18,C/C(=N\NC(=O)CSc1nc2ccccc2c(=O)n1-c1ccccc1C)c1cccs1,-2.57%
19,COc1ccc2nc(-c3ccccn3)ccc2c1,14.8% (active)

row,Structure (SMILES),activation
1,O=C(Nc1ccc(S(=O)(=O)N2CCc3ccccc3C2)cc1)c1ccccc1,-0.73%
2,C#CCCN([C@H](C(=O)OC)C(C)C)S(=O)(=O)c1ccc(F)cc1Br,2.22%
3,Cc1ccc(Cn2cc(COC(=O)N(C)Cc3ccccc3)nn2)cc1,0.1%
4,O=C(c1cc(-c2ccccc2O)on1)N1CCCC1,13.1% (active)
5,O=C(Nc1ccn(Cc2ccccc2F)n1)c1ccc(COc2ccc(Cl)cc2Cl)o1,-5.91%
6,COCCN(C(=S)Nc1ccccc1OC)C1CCN(C(C)C)CC1,-3%
7,O=C(NCCC1=CCCCC1)c1ccc(Cl)c([N+](=O)[O-])c1,4.8%
8,O=C(NCCc1c[nH]c2ccccc12)OCc1cn(-c2c(F)cccc2F)nn1,-0.77%
9,C[C@H]1CCC/C=C/C(=O)c2c(O)cc(O)cc2CC(=O)O1,-13.8%
10,O=C(NC(=O)c1ccccc1)Nc1ccccc1O,13.8% (active)
11,COc1ccc(/C(N)=N/OC(=O)Oc2ccccc2)cc1,1.76%
12,O=C(Nc1nnc(SCc2c(Cl)cccc2Cl)s1)C1CCCO1 (configuration not stated),3.2%
13,C[C@@H]1COc2cccc(N3CCCC3)c2S(=O)(=O)N1C,2.34%
14,O=C(NC1CCC1)c1ccc(C#CC2CC2)cn1,14.1% (active)
15,COc1ccc(/C=N/Nc2ncnc3sc4c(c23)CCCC4)cc1O,5.98%
16,Cc1cc(C)cc(NC(=O)N2CCC(N(C)CCC(C)C)CC2)c1,3.99%
17,Cc1ccc(NC(=O)c2cc3ccccc3o2)cc1,15.2% (active)
18,CC(C)c1ccc(C=NNc2ccc([N+](=O)[O-])cn2)cc1,16.8% (active)
19,Cc1ccccc1Nc1nc(N)nc(CSc2nnc3ccccn23)n1,-2.26%

# From PubChem BioAssay AID687014 (The Scripps Research Institute Molecular Screening Center, 2013)
